Measured values taken from PubChem BioAssay (NCATS).
Records with an inconclusive call do not appear. Unless noted, the call rests on the fitted dose curve; in most records, active means well fitted curve in either direction with a large enough effect (not every such curve was filed as active); inconclusive means small, poorly fitted or top-dose-only effect, or another doubt; inactive means flat fitted curve, though single readings scatter.

Columns and labels:
[1] = AP1 Signaling Pathway (AID 357); details: ME-180 AP-1-bla reporter, EGF-induced, beta-lactamase ratio, 5 h; at 17.2 µM (top of the series) unless noted;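 further: ME-180 reporter cells stimulated with EGF at its EC50 level; on the % scale 0 is the no-effect control and ±100 the full control effect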
Summary of the method: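 First, ME-180 AP-1-bla cells were cultured overnight at 37 °C in low-serum Opti-MEM. Next, titrated compounds with EC50 EGF were incubated 5 hours. Finally, CCF4 was added for 2.5 hours and the 460/530 nm ratio recorded.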

[2] = NFAT Signaling Pathway (AID 444); details: Jurkat NFAT-bla M1, carbachol, beta-lactamase ratio, 5 h; at 17.2 µM (top of the series) unless noted;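 further: carbachol stimulus at about its EC50 of 1 µM final; on the % scale 0 is the no-effect control and ±100 the full control effect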
Summary of the method: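 Jurkat cells carrying an NFAT-driven β-lactamase reporter and co-transfected muscarinic M1 receptor were treated with compound plus carbachol (1 uM final, an EC50 level) for 5 h at 37 °C. CCF4 loading followed for 1 h at RT; 460/530 nm ratio gave %activity.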

[3] = Stat Signaling Pathway (AID 446); details: ME-180 SIE beta-lactamase reporter, IL-6 stimulated, 5 h; at 17.2 µM (top of the series) unless noted;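 further: ME-180 cervical cancer cells given 40 pM IL-6 alongside compound; SIE-controlled beta-lactamase reporter measured as 460/530 nm FRET emission ratio; on the % scale 0 is the no-effect control and ±100 the full control effect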
Summary of the method: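 Screening format detects activators and inhibitors alike: ME-180 SIE-bla cells stimulated at 40 pM IL-6 for 5 hrs with compound, then dual-emission beta-lactamase read at 405 nm excitation.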

[4] = molecular target: Glucocorticoid receptor (Homo sapiens) (UniProt P04150); assay: GR-GFP Redistribution (AID 450;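 active means compounds whose dose series gives a full or clear partial fitted curve of increased nuclear translocation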; further: potency means the concentration at half of the fitted maximal effect)
Sequence of Glucocorticoid receptor (Homo sapiens) (P04150 whole entry, looked up): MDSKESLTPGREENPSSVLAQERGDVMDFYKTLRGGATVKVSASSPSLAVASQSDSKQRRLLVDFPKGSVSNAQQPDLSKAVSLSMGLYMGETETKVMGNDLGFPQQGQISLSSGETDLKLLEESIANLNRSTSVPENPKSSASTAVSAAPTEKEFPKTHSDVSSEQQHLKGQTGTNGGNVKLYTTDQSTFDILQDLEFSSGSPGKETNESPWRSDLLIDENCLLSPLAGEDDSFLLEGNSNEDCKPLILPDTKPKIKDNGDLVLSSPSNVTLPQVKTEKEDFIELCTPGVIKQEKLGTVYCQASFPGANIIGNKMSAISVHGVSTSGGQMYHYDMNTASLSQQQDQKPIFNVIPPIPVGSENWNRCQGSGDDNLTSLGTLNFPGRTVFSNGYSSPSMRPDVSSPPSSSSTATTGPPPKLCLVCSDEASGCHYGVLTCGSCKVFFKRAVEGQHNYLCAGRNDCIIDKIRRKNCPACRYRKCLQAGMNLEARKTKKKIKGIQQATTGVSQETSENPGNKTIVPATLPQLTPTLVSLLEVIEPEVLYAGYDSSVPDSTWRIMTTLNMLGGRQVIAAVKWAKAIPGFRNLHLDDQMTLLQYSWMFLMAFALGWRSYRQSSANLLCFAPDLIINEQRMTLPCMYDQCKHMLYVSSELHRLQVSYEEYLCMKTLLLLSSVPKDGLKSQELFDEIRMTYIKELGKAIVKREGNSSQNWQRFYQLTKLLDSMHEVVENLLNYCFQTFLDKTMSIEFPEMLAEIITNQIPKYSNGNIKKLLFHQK

CCOP(=O)(c1ccccc1)C1(C#N)CCCC1 (stereo not given)
inactive: activity change, negative = inhibition [1] 8.95% | activity change, negative = inhibition [2] 7.44% | activity, negative = inhibition [3] 7.92% | Potency [4] > 20.6 µM

O=C1C(=O)N(CCN2CCOCC2)C(c2ccccn2)/C1=C(/O)c1ccc(F)cc1 (stereo not given)
inactive: activity change, negative = inhibition [1] 10.4% | activity change, negative = inhibition [2] 21.3% | activity, negative = inhibition [3] -1.73% | Potency [4] > 20.6 µM

CCC1(C)Cc2c(sc(NC(=O)CCC(=O)O)c2C#N)CO1 (stereo not given)
inactive: activity change, negative = inhibition [1] 4.06% | activity change, negative = inhibition [2] 0.708% | activity, negative = inhibition [3] 9.62% | Potency [4] > 20.6 µM

CCOC(=O)COc1ccc(Oc2nc(C)cc(OC)n2)nn1
inactive: activity change, negative = inhibition [1] 13.9% | activity change, negative = inhibition [2] 12.6% | activity, negative = inhibition [3] -0.709% | Potency [4] > 20.6 µM

CCC(NC(=O)NC1=NCCS1)(C(F)(F)F)C(F)(F)F
inactive: activity change, negative = inhibition [1] 8.03% | activity change, negative = inhibition [2] -10% | activity, negative = inhibition [3] 15.4% | Potency [4] > 20.6 µM

CC12CN3CC(C)(CN(C1)C3c1ccc(Cl)cc1Cl)C2O (stereo not given)
inactive: activity change, negative = inhibition [1] 3.94% | activity change, negative = inhibition [2] -12% | activity, negative = inhibition [3] 3.23% | Potency [4] > 20.6 µM

CCCCn1c(C)cc2cc(O)ccc21
inactive: activity change, negative = inhibition [1] -15.1% | activity change, negative = inhibition [2] -5.83% | activity, negative = inhibition [3] -8.99% | Potency [4] > 20.6 µM

CCOc1cccc(-c2nn3c(-c4ccccn4)nnc3s2)c1
inactive: activity change, negative = inhibition [1] -15% | activity change, negative = inhibition [2] -14.4% | activity, negative = inhibition [3] -1.87% | Potency [4] > 20.6 µM

S=c1[nH]nc(-c2ccco2)n1C1CCCCC1
inactive: activity change, negative = inhibition [1] -7.16% | activity change, negative = inhibition [2] 12.4% | activity, negative = inhibition [3] 1.34% | Potency [4] > 20.6 µM

COC(=O)c1ccc(C2/C(=C(\O)c3cccc(OC)c3)C(=O)C(=O)N2CCCN2CCOCC2)cc1 (stereo not given)
inactive: activity change, negative = inhibition [1] 3.85% | activity change, negative = inhibition [2] -2.61% | activity, negative = inhibition [3] 15.2% | Potency [4] > 20.6 µM

CC1(C)CC(=O)C2=C(C1)N(Cc1ccco1)C(=O)C2(O)C(F)(F)F (stereo not given)
inactive: activity change, negative = inhibition [1] 11.1% | activity change, negative = inhibition [2] -3.91% | activity, negative = inhibition [3] -2.61% | Potency [4] > 20.6 µM

Fc1ccc(C2C3=C(Nc4ncnn42)c2ccccc2OC3c2ccncc2)cc1 (stereo not given)
inactive: activity change, negative = inhibition [1] -29% | activity change, negative = inhibition [2] -17% | activity, negative = inhibition [3] -12.3% | Potency [4] > 20.6 µM

CCN(CC)CCCN1C(=O)C(=O)/C(=C(/O)c2ccccc2)C1c1cc(OC)ccc1OC (stereo not given)
inactive: activity change, negative = inhibition [1] 3.34% | activity change, negative = inhibition [2] 7.04% | activity, negative = inhibition [3] 3.31% | Potency [4] > 20.6 µM

COc1cc(C2CC(C(F)(F)F)n3ncc(C(=O)O)c3N2)cc(OC)c1OC (stereo not given)
inactive: activity change, negative = inhibition [1] 6.2% | activity change, negative = inhibition [2] -3.76% | activity, negative = inhibition [3] 7.46% | Potency [4] > 20.6 µM

Cc1cc2nncn2c(Cc2ccccc2)n1
inactive: activity change, negative = inhibition [1] -3.42% | activity change, negative = inhibition [2] -3.53% | activity, negative = inhibition [3] -8.81% | Potency [4] > 20.6 µM

Cn1c(CSc2ncn[nH]2)nc2ccccc21
inactive: activity change, negative = inhibition [1] -5.65% | activity change, negative = inhibition [2] 3.91% | activity, negative = inhibition [3] 20.6% | Potency [4] > 20.6 µM

CC1(C)Cc2c(C#N)c(N3CCOCC3)nc(Cc3ccccc3)c2CO1
inactive: activity change, negative = inhibition [1] -20.2% | activity change, negative = inhibition [2] -28.9% | activity, negative = inhibition [3] -7.6% | Potency [4] > 20.6 µM

Cc1ccc(N2C(=O)CC3(CC4C=CC3C4)C2=O)cc1 (stereo not given)
inactive: activity change, negative = inhibition [1] 28.9% | activity change, negative = inhibition [2] 4.88% | activity, negative = inhibition [3] 14% | Potency [4] > 20.6 µM

CCOC(=O)c1[nH]c2cc3c(cc2c1NC(=O)CN1CCC(C)CC1)OCO3
inactive: activity change, negative = inhibition [1] -11.2% | activity change, negative = inhibition [2] 3.83% | activity, negative = inhibition [3] -3.19% | Potency [4] > 20.6 µM

CN(C)/C=C1\N=C(c2ccc(Cl)cc2Cl)OC1=O
inactive: activity change, negative = inhibition [1] -19.5% | activity change, negative = inhibition [2] -5.67% | activity, negative = inhibition [3] 3.89% | Potency [4] > 20.6 µM

COc1ccccc1OCC(=O)Nc1ccc(S(=O)(=O)Nc2cc(C)nc(C)n2)cc1
inactive: activity change, negative = inhibition [1] -4.5% | activity change, negative = inhibition [2] -9.32% | activity, negative = inhibition [3] -5.19% | Potency [4] > 20.6 µM

CC1(C)Cc2c(C#N)c(NCCN3CCOCC3)nc(-c3ccco3)c2CO1
inactive: activity change, negative = inhibition [1] -12.2% | activity change, negative = inhibition [2] 5.08% | activity, negative = inhibition [3] -0.141% | Potency [4] > 20.6 µM

CC1(C)Nc2ccc(O)cc2-c2c1ssc2=S
inactive: activity change, negative = inhibition [1] -3.5% | activity change, negative = inhibition [2] 19.6% | activity, negative = inhibition [3] -16.8% | Potency [4] > 20.6 µM

C/C(=N\O)C(=O)NCCCNCCCN(C)C
inactive: activity change, negative = inhibition [1] 2.66% | activity change, negative = inhibition [2] -0.0528% | activity, negative = inhibition [3] 14.2% | Potency [4] > 20.6 µM

Cc1ccc(-c2nn(C)c(=O)c3ccccc23)cc1CN1CCOCC1
inactive: activity change, negative = inhibition [1] 16.4% | activity change, negative = inhibition [2] -19.8% | activity, negative = inhibition [3] -0.983% | Potency [4] > 20.6 µM
